# Laboratory results taken from PubChem BioAssay AID651822 (The Scripps Research Institute Molecular Screening Center, 2012).
# Out of some 2,300 compounds screened, about 970 (42%) were called active. Rule as the data show it: active = inhibition above about 4.5%; inactive = the rest. So high a share suggests a set chosen from earlier hits. Not all results are given here.
# Test system: Methionine sulfoxide reductase A (Bos taurus)
# Test: bovine MsrA inhibitors, retest, confirmation, biochemical, absorbance, HTS (AID 651822);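 also: coupled to thioredoxin reductase with NADPH and selenocystamine and DMSO as substrate; 0% = vehicle only and 100% = full effect of reference inhibitor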
# Details: purified bovine MsrA, absorbance read-out; at 15.5 µM; hits give high values
row,Structure (SMILES),inhibition
1,O=S1(=O)N=C(N(CCO)/N=C/c2ccccc2F)c2ccccc21,2.79% (inactive)
2,O=C(O)c1ccc(N/N=C/c2ccc3ncccc3c2)cc1,7.49% (active)
3,Cc1ccc(Cl)cc1-c1ccc(/C=N/n2cnnc2)o1,3.18% (inactive)
4,COc1ccc(/C=C/C(=O)NC(=S)N2CCCC(C(N)=O)C2)cc1 (centres undefined),6.19% (active)
5,O=C(Oc1c(-c2ccco2)oc2ccccc2c1=O)c1cccnc1,4.83% (active)
6,COc1ccc(S(=O)(=O)c2c[nH]c(=S)[nH]c2=O)cc1Cl,2.06% (inactive)
7,O=C(Cc1ccccn1)c1ccc(O)cc1O,2.96% (inactive)
8,COc1cc2cc(C(=O)N/N=C/c3cccc(OC)c3OC)[nH]c2cc1OC,5.26% (active)
9,COc1ccc(/C=C2\N=C3CCCN3C2=O)cc1,2.42% (inactive)
10,CC(=O)Nc1ccc(/C=N/NC(=O)c2cccs2)cc1,3.39% (inactive)
11,CCN(CC)C(=O)c1sc(NC(=O)c2ccco2)c(C#N)c1C,3.8% (inactive)
12,Cc1ccc(S(=O)(=O)N(C)c2ccc(OCC(=O)OCc3ccc(C#N)cc3)cc2)cc1,5.74% (active)
13,Oc1ccc(/C=N/Nc2ccc(C(F)(F)F)cn2)cc1O,4.15% (inactive)
14,Cc1ccc(Nc2ccc(C(N)=O)cc2[N+](=O)[O-])cc1,5.43% (active)
15,O=Cc1cn(-c2ccccc2)nc1-c1ccccn1,5.38% (active)
16,CC(/C=N/NC(=O)c1ccncc1)=C\c1ccco1,6.11% (active)
17,COc1cccc(C2=CC(=O)C[C@H](c3ccc(F)cc3)C2)c1OC,1.12% (inactive)
18,Cc1occc1C(=O)N/N=C/c1ccc(-c2cccc([N+](=O)[O-])c2)o1,3.63% (inactive)
19,CNC(=O)/C(=C\C=C\c1ccccc1)NC(=O)c1ccc([N+](=O)[O-])cc1,4.89% (active)
20,COc1ccc(C2/C(=C(/O)c3ccccc3)C(=O)C(=O)N2C)c(OC)c1 (centres undefined),1.16% (inactive)
21,C/C(=N\Nc1ccc(S(N)(=O)=O)cc1[N+](=O)[O-])c1cccs1,1.79% (inactive)
22,C=CCNC(=S)N/N=C/c1ccc(C)s1,5.29% (active)
23,Cc1oc2c(c1C(=O)N1CCOCC1)C(=O)c1ccccc1C2=O,15.3% (active)
24,CC(=O)c1ccc(N2CCN(C(=O)c3ccc4nc[nH]c4c3)CC2)cc1,3.02% (inactive)
25,Cc1ccc(CC2(C)C(=O)Nc3ccc(OC(F)(F)F)cc32)cc1 (centres undefined),8.12% (active)

row,Structure (SMILES),inhibition
1,O=C(CNC(=O)c1cccnc1)N/N=C/c1cc(Br)c(O)c(Br)c1,4.48% (inactive)
2,O=C(N/N=C/c1ccc2c(c1)OCO2)c1ccc(Cn2cc([N+](=O)[O-])cn2)o1,4.56% (active)
3,CCOC(=O)C/C(C)=N\Nc1ccc([N+](=O)[O-])cc1[N+](=O)[O-],9.34% (active)
4,Cc1c(C=O)c2ccccn2c1C(=O)c1ccncc1,4.31% (inactive)
5,CCOC(=O)C(C)n1cnc2scc(-c3ccc(C)c(C)c3)c2c1=O (centres undefined),5.16% (active)
6,S=c1[nH]nc(-c2ccccc2)n1/N=C/c1c[nH]c2ccccc12,2.93% (inactive)
7,COc1ccc(C2=NS(=O)(=O)N(C)C(C(=O)N3CCCCC3)=C2)cc1,3.33% (inactive)
8,COc1ccc(CC(=O)c2ccc(O)cc2O)cc1OC,4.03% (inactive)
9,NC(=O)c1ccc(Nc2ccc3c(c2)CCC3)c([N+](=O)[O-])c1,12% (active)
10,COc1ccc(/C=C/C(=O)Nc2cccnc2)cc1OC,4.72% (active)
11,Cc1ccc(N2C(=O)CN=C2Nc2nc(C)cc(C)n2)cc1,4.56% (active)
12,COc1ccc(/C=N/n2nnnc2N)cc1OC,2.84% (inactive)
13,COc1cccc(/C(C)=N/Nc2ncc(Cl)cc2Cl)c1,5.95% (active)
14,CCOC(=O)c1c(C(C#N)C#N)cc(C)nc1C,5.34% (active)
15,COc1ccc(OC)c(C2C3=C(N=c4s/c(=C\c5cccc(O)c5)c(=O)n42)c2ccccc2CC3)c1 (centres undefined),3.18% (inactive)
16,CCc1nnc(NC(=O)/C=C/c2ccc(C)o2)s1,6.27% (active)
17,CCc1nnc(NS(=O)(=O)c2ccc(NC(=S)NC(=O)/C=C/c3cccs3)cc2)s1,4.14% (inactive)
18,NC(=S)N/N=C/c1ccc([N+](=O)[O-])cc1,4.55% (active)
19,COC(=O)/C(C#N)=C/c1occc1C,4.58% (active)
20,COc1ccc(-c2ccc(Nc3ccc(S(=O)(=O)N4CCCC4)cc3)nn2)cc1OC,4.64% (active)
21,O=C(Nc1cccc(F)c1)c1coc(=O)c(Br)c1,4.61% (active)
22,Cc1cc(C(=O)N/N=C/c2ccc(N3CCOCC3)cc2)c(C)o1,3.45% (inactive)
23,Cc1ccc(/C=N/NC(=S)NC2CCCCC2)o1,4.23% (inactive)
24,CC1CCCCN1S(=O)(=O)c1ccc(C(=O)Nc2nnc(-c3cccs3)o2)cc1 (centres undefined),2.45% (inactive)
25,COc1ccc(C(=O)CSc2nc(C)cc(C)n2)cc1[N+](=O)[O-],7.55% (active)

row,Structure (SMILES),inhibition
1,COc1ccccc1C(=O)N/C(=C/c1ccc2c(c1)OCO2)C(=O)Nc1cccc(C(=O)O)c1,3.23% (inactive)
2,Cc1n[nH]c(=O)nc1N/N=C/c1cccs1,3.61% (inactive)
3,Cc1c(C(=O)N2CCCc3ccccc32)oc2ccccc12,7.55% (active)
4,COc1cc(C2C(C(=O)c3sc(C)nc3C)=C(O)C(=O)N2CCN(C)C)cc(OC)c1OC (centres undefined),9.08% (active)
5,O=C(N/N=C/c1ccco1)c1ccc(C(=O)N/N=C/c2ccco2)o1,10.6% (active)
6,Cc1ccc(S(=O)(=O)Nc2nc(C)cc(N/N=C/c3ccc(O)cc3)n2)cc1,4.89% (active)
7,Cc1cc(C(=O)N/N=C/c2ccc(O)c([N+](=O)[O-])c2)c(C)n1-c1ccc(F)cc1,4.12% (inactive)
8,CCOc1cc(/C=C2\SC(N3CCCCC3)=NC2=O)ccc1O,2.79% (inactive)
9,C(=N/Nc1cc(N2CCOCC2)nc(N2CCOCC2)n1)/c1ccccc1,2.4% (inactive)
10,CC(=O)c1ccc(N2CCN(CC(=O)Nc3ccccc3N3CCOCC3)CC2)cc1,1.04% (inactive)
11,CN1CCN(CCC(=O)N/N=C/C=C2\N(C)c3ccccc3C2(C)C)CC1,4.4% (inactive)
12,CCN(CC)c1ccc(/C=N/NC(=O)CNC(=O)c2cccs2)cc1,3.57% (inactive)
13,CCOc1cc(/C=N/NC(=O)c2ccc(CSc3nncn3C)cc2)ccc1OCC(=O)N1CCOCC1,3.67% (inactive)
14,CC(C)Oc1c(Br)cc(Br)cc1/C=N/NC(N)=S,6.46% (active)
15,CC(N=Cc1nc(-c2ccccc2)oc1O)c1ccccc1 (centres undefined),3.02% (inactive)
16,Clc1cccc(-c2nc3nc4ccccc4nc3n2Cc2ccco2)c1,1.65% (inactive)
17,Nc1nnnn1CC(=O)N/N=C/c1ccc(-c2cccc(Cl)c2)o1,3.45% (inactive)
18,O=C(N/N=C/C=C/c1ccco1)c1cccs1,7.55% (active)
19,COc1ccc(/C=C2\SC(=O)N(CCC(=O)NC3CCS(=O)(=O)C3)C2=O)cc1 (centres undefined),5.86% (active)
20,CS(=O)(=O)c1ccc2nc(NC(=O)c3ccc(Cl)nc3)sc2c1,4.5% (inactive)
21,CC(=O)N1N=C(c2ccncc2)OC1(Cc1ccccc1)Cc1ccccc1,9.69% (active)
22,Cc1ccccc1C(CC(=O)c1cccs1)C(C#N)C#N (centres undefined),2.52% (inactive)
23,CC(=O)Nc1ccc(S(=O)(=O)Oc2ccc(/C=N/N=C3/NC(=O)C(CC(=O)O)S3)cc2)cc1 (centres undefined),2.79% (inactive)
24,COc1ccc(/C=C(/NC(=O)c2ccco2)C(=O)Nc2ccc(C(C)=O)cc2)cc1,5.97% (active)
25,O=C1/C(=C\Nc2ccccc2)CCN1c1ncccn1,6.98% (active)

row,Structure (SMILES),inhibition
1,Cc1cccc2cc(C#N)c(N3CCCC3)nc12,7.09% (active)
2,COc1ccccc1-c1n[nH]c2c1[C@H](C)CC[C@H]2C(C)C,8.12% (active)
3,CCOc1cc(/C=N/NC(=O)c2c(C)nc3ccc(Cl)cn23)ccc1O,4.5% (inactive)
4,Cc1ccc(N2CCN(C3=NC(=O)/C(=C\c4cccs4)S3)CC2)cc1,1.26% (inactive)
5,COCCNC(=S)N/N=C/c1c(C)[nH]c2ccccc12,4.03% (inactive)
6,CCn1cc(/C=C(\NC(=O)c2ccc(C)cc2)C(=O)NCCN2CCOCC2)c2ccccc21,1.62% (inactive)
7,CSc1ccc(/C=C2\NC(=O)NC2=O)cc1,3.93% (inactive)
8,O=C(CNC(=O)C1COc2ccccc2O1)N/N=C/c1cc(Br)c(O)c(Br)c1 (centres undefined),7.08% (active)
9,COc1ccc(/C=N/Nc2cc(N3CCOCC3)nc(C)n2)c(OC)c1,5.31% (active)
10,CC(Nc1ccc([N+](=O)[O-])cc1[N+](=O)[O-])c1ccccc1 (centres undefined),32.3% (active)
11,CCOc1ccc(/C=C(/C#N)c2nnc(N3CCOCC3)n2-c2ccccc2)cc1OC,2.86% (inactive)
12,CN(c1ccccc1)S(=O)(=O)c1ccc2[nH]c(=O)[nH]c2c1,9.47% (active)
13,Cc1ccc(C(=O)N/N=C/c2sc(=O)n(Cc3cccc(C(=O)O)c3)c2Cl)cc1,6.35% (active)
14,CC(=O)c1sc2nc(SCC(=O)N3CCCCC3)[nH]c(=O)c2c1C,4.28% (inactive)
15,O=C(O)c1ccc(N/N=C/c2cn(-c3ccccc3)nc2-c2cccs2)cc1,5.22% (active)
16,CCOc1ccc2[nH]c(C(=O)N/N=C/c3cccc(OC)c3OC)cc2c1,3% (inactive)
17,O=C(Nc1ccc(C(=O)O)cc1)/C(=C/c1ccc([N+](=O)[O-])cc1)NC(=O)c1ccccc1,2.84% (inactive)
18,Cc1cc(C)nc(S/C=C/C(=O)c2ccccc2)n1,4.29% (inactive)
19,CCOC(OCC)c1ccc(/C=C\c2nccc(N)n2)cc1,3.39% (inactive)
20,COc1ccc(/C=N\NC(=O)c2sc(N)nc2C)cc1OC,6.13% (active)
21,CCCc1nc(SCC(=O)N2CCCC2)c2c(=O)n(C)c(=O)n(C)c2n1,4.83% (active)
22,Cc1ccc(-c2ccc(/C=C(\C#N)C(N)=S)o2)c([N+](=O)[O-])c1,2.76% (inactive)
23,O=C(O)c1cccc(NC(=S)N/N=C/c2c[nH]c3ccccc23)c1,5.97% (active)
24,Cc1cccc(-n2c(O)c(C=Nc3ccccc3N)c(=O)[nH]c2=O)c1,3.07% (inactive)
